# According to PMC5540273 (PLoS ONE, 2017):
# Columns and labels:
# Settings in all cases: concentration: 1 μM, replicates: in singlicate; n = 1
# TIE1 = system: TIE1
# TIE2 = system: T1, TIE2
# T1 construct: gene TEK
# TLK1 = system: TLK1
# TLK2 = system: TLK2
# TNIK = system: TNIK
# TNK1 = system: TNK1
# TNK2 = system: TNK2
# TNNI3K = system: TNNI3K
# TRKA = system: T2, TRKA
# T2 construct: gene NTRK1
# TRKB = system: TRKB
# 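Also: KINOMEscan kinase panel screen.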
Structure (SMILES),%Inh (TIE1),%Inh (TIE2),%Inh (TLK1),%Inh (TLK2),%Inh (TNIK),%Inh (TNK1),%Inh (TNK2),%Inh (TNNI3K),%Inh (TRKA),%Inh (TRKB)
CS(=O)(=O)CCNCc1nc(-c2ccc3ncnc(Nc4ccc(OCc5cccc(F)c5)c(Cl)c4)c3c2)cs1.Cl [GW583340],0%,0%,22%,0%,0%,0%,6%,0%,0%,0%
CC(C)N1CCC(n2cnc(-c3ccc(F)cc3)c2-c2ccnc(N)n2)CC1 [SB-223132],0%,96.9%,5%,0%,11%,3%,0%,4%,0%,0%
Nc1n[nH]c2nnc(-c3ccccc3)cc12 [SB-517389],0%,0%,15%,0%,0%,0%,20%,13%,0%,0%
N#Cc1ccc(Oc2ccc(Nc3ncnc4cc[nH]c34)cc2Cl)cc1,0%,20%,22%,0%,9%,0%,2%,26%,17%,0%
Cc1ccc(O)cc1Nc1cc(C(F)(F)F)nc2ccc(-c3ccncc3)cc12 [GW630823],0%,3%,21%,0%,1%,0%,17%,14%,0%,0%
O=C(c1ccc(-c2cc(-c3c[nH]nc3-c3ccccn3)ccn2)cc1)N1CCCC1 [GW792479],0%,27%,0%,0%,48%,21%,0%,0%,0%,0%
Cl.Cn1ccc(-c2cccc(Nc3ccnc4cc(-c5nccs5)ccc34)c2)n1 [GW525701],0%,0%,13%,3%,50%,0%,33%,0%,0%,60%
Cn1ccc2ncnc(Nc3ccc(Oc4cccc(Cl)c4)c(Cl)c3)c21,0%,26%,22%,9%,17%,0%,0%,11%,0%,0%
Cc1ccc(C)c(NC(=O)NCCNc2ccnc(Nc3ccc(F)cc3)n2)c1 [GSK1379878],0%,0%,1%,0%,0%,0%,9%,0%,10%,0%
CSc1ccc(NC2=C(c3ccccc3Cl)C(=O)NC2=O)cc1 [SB-342411],40%,0%,35%,6%,0%,0%,0%,29%,20%,0%
CCc1nc(-c2cccc(C)c2)c(-c2ccnc(NC(=O)c3ccccc3)c2)s1,0%,0%,13%,0%,62%,27%,9%,0%,17%,0%
CCn1c(-c2ccncc2)nc2cnccc21 [SB-735216],0%,12%,0%,0%,0%,1%,13%,0%,27%,41%
CNc1nccc(-c2c(-c3ccc(F)cc3)ncn2CCCN2CCOCC2)n1 [SB-222516],0%,0%,0%,0%,0%,4%,0%,0%,0%,19%
CC(=O)Nc1n[nH]c2ncc(-c3ccccc3)cc12 [SB-548492],0%,21%,6%,0%,12%,0%,0%,0%,90.1%,25%
Clc1cccc(-c2nc(Nc3ccncc3)c3ccccc3n2)c1 [GW873004],0%,48%,0%,0%,0%,59%,40%,0%,0%,0%
CS(=O)(=O)CCNCc1ccc(-c2ccc3ncnc(Nc4ccc(OCc5ccccc5)c(Cl)c4)c3c2)o1.Cl [GW574783],34%,2%,0%,0%,0%,0%,9%,0%,17%,0%

Structure (SMILES),%Inh (TIE1),%Inh (TIE2),%Inh (TLK1),%Inh (TLK2),%Inh (TNIK),%Inh (TNK1),%Inh (TNK2),%Inh (TNNI3K),%Inh (TRKA),%Inh (TRKB)
Cc1cccc(-c2nc(Nc3ccc4[nH]nnc4c3)c3ccccc3n2)n1 [GW867587],0%,0%,0%,0%,0%,24%,0%,0%,0%,0%
CSc1nn2c(=O)cc(N3CCOCC3)nc2n1Cc1cccc(Cl)c1Cl [GSK2347225],14%,2%,4%,0%,3%,3%,24%,15%,1%,0%
COc1ccc(Nc2nccc(N3CCC(NC(=O)Nc4ccc5c(c4)OCO5)C3)n2)cc1 (stereo not shown) [GSK1379745],19%,0%,18%,0%,1%,0%,14%,11%,64%,41%
Nc1nc(-c2ccccn2)c(-c2ccnc3ccccc23)s1 [GW548057],0%,0%,12%,4%,33%,0%,5%,0%,49%,0%
Cl.O=S(=O)(c1cccc(F)c1)c1ccc(Nc2ncnc3cc(Br)sc23)cc1Cl [GSK306886],0%,0%,19%,2%,0%,0%,21%,23%,0%,0%
COc1ccc(NC(=O)c2ccc(-c3cc(-c4nnc(C)o4)ccc3C)cc2)cc1 [GW595885],14%,0%,0%,0%,0%,0%,21%,0%,0%,17%
FC(F)(F)c1cc(Nc2nccc(-c3c(-c4ccc(Cl)cc4)nn4ncccc34)n2)ccc1Cl [GW829351],0%,0%,0%,0%,12%,21%,0%,0%,0%,0%
CN1c2ccc(-c3ccc(C(=O)NCCO)cc3)cc2-c2[nH]ncc2S1(=O)=O,0%,3%,22%,30%,43%,52%,10%,3%,0%,0%
Nc1nccc2scc(-c3ccc4c(c3)CCN4C(=O)Cc3cc(F)ccc3F)c12 [GSK2587663],54%,1%,4%,0%,0%,0%,23%,4%,0%,42%
O=C(NCCCN1CCCC1=O)c1cnc(NCc2cc(Cl)ccc2Cl)nc1NC1CCNCC1,1%,2%,12%,0%,0%,34%,0%,0%,69%,32%
Cl.Fc1ccccc1COc1ccc(Nc2ncnc3ccc(-c4nnc(C(F)(F)F)o4)cc23)cc1Cl [GW424170],0%,0%,4%,0%,0%,0%,0%,0%,3%,6%
Cl.Cl.c1ccc(-c2cc3ccncc3cc2OC2CCNCC2)cc1 [GSK1122999],1%,0%,0%,7%,0%,6%,27%,26%,0%,0%
O=C(CCO)NCCn1ccc2ncnc(Nc3ccc(Oc4cccc(C(F)(F)F)c4)c(Cl)c3)c21,0%,0%,0%,0%,0%,0%,0%,0%,0%,0%
O=C(Nc1ccccc1F)NC1CCN(c2ccnc(Nc3ccc(F)cc3)n2)C1 (stereo not shown) [GSK1379722],0%,0%,0%,0%,0%,0%,27%,0%,0%,32%
Cn1cc(-c2ccc3c(c2)CCN3C(=O)Cc2cccc(C(F)(F)F)c2)c2c(N)ncnc21 [GSK2606414],46%,24%,2%,0%,0%,0%,0%,0%,35%,46%
